From PubChem BioAssay (NCATS)
Inconclusive results are not listed. Calls of active or inactive are those of the source. Calls follow the shape of the full dose curve. Starred links: 1 amine or outer side, 2 acyl side, 3 side chain; linkers in the order of their positions; H or OH if unused. Positions of bridges follow the written chain, without caps; N, C: chain ends. Non-standard residues stand in square brackets, D forms with d. Residues, ends and D or L forms follow the SMILES beside them. Chains are numbered I, II in the order given. Actinocin(9to1) = Cc1c2oc3c(C)ccc(C(=O)[*:1])c3nc-2c(C(=O)[*:2])c(N)c1=O; NMeV = CN[CH](C(=O)O)C(C)C; Sar = CNCC(=O)O

How the values were obtained:
[1] = qHTS drug screen for cell cycle checkpoint inhibitors in PARPi-resistant BRCA-mutant ovarian cancer cell lines. (AID 1963452); details: PEO1/OlaR viability, CellTiter-Glo luminescence, 96 h, stronger effect = lower value
Outline: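 PEO1, PEO4 and PEO1/OlaR ovarian cancer cells, 600 per well, exposed 96 h at 37C to a dilution series. Viability read by CellTiter-Glo luminescence, normalized to DMSO and empty wells; activity summarized as Z-AUC.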

[2] = qHTS for identification of novel therapeutic agents for treatment of microphthalmiaassociated transcription factor (MiT) renal cell carcinoma (RCC) (AID 1963991); details: CellTiter-Glo, 48 h; for z-score: stronger effect = lower value; for Potency: active = Z-AUC below -0.8 in all three lines; also: potency is read from the fitted curve at half-maximal effect
Outline: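 Three TFE3-fusion RCC cell lines (UOK109, UOK124, UOK145), 500 cells/well, were exposed to the 1912-compound MIPE 4.0 library for 48 hours at 37 C. Viability was read by CellTiter-Glo luminescence, normalised to DMSO (100%) and empty wells (0%), with 11-concentration curve fits.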

[3] = measured here: PEO1 parental Z-AUC
[4] = TFE3-RCC UOK109 viability, measured here: UOK109 Z-AUC
[5] = TFE3-RCC viability, measured here: UOK124 Z-AUC
[6] = TFE3-RCC viability, measured here: UOK145 Z-AUC

SMILES	Z-AUC [1]	Z-AUC [1, 3]	Z-AUC ([1]; measured here: PEO4 Z-AUC)	z-score [2, 4]	z-score [2, 5]	z-score [2, 6]	Potency ([2]; TFE3-RCC UOK109 viability)
Cc1cncc2cccc(S(=O)(=O)N3CCCN(C(=O)CN)C[C@@H]3C)c12	-0.369 (inactive)	-0.0744	-0.172	1.38	0.196	0.7	–
CC(Oc1ccc(O)cc1)(P(=O)(O)O)P(=O)(O)O	0.474 (inactive)	0.34	0.383	0.171	0.237	0.233	–
CS(=O)(=O)N1CCc2c(-c3cnc(N)nc3)nc(N3CCOCC3)nc21	-0.521 (inactive)	-0.562	0.0155	-2.02	-1.41	-1.55	93.5 nM (active)
CCCNS(=O)(=O)Nc1ncnc(OCCOc2ncc(Br)cn2)c1-c1ccc(Br)cc1	0.736 (inactive)	0.726	1.05	1.06	1.04	0.601	–
C[C@H]1COc2c(N3CCN(C)CC3)c(F)cc3c(=O)c(C(=O)O)cn1c23	-0.648 (inactive)	-0.279	-0.579	1.28	0.967	1.39	–
Cn1cc(-c2ccc3ncc(Cc4ccc5ncccc5c4)n3n2)cn1	0.547 (inactive)	0.877	0.786	-0.236	0.125	-0.113	–
Cc1c2oc3c(C)ccc(C(=O)NC4C(=O)NC(C(C)C)C(=O)N5CCCC5C(=O)N(C)CC(=O)N(C)C(C(C)C)C(=O)OC4C)c3nc-2c(C(=O)NC2C(=O)NC(C(C)C)C(=O)N3CCCC3C(=O)N(C)CC(=O)N(C)C(C(C)C)C(=O)OC2C)c(N)c1=O (stereo unspecified) (I: TVP[Sar][NMeV] / II: TVP[Sar][NMeV]; ester I:1-I:C, II:1-II:C; linker I:N-II:N via Actinocin(9to1); configuration not given here)	-0.322 (inactive)	-0.674	-0.27	-4.2	-4.25	-3.66	–
CC(=O)O[C@H]1C[C@@H]2CC[C@H]3[C@H]4C[C@H]([N+]5(C)CCCCC5)[C@@H](OC(C)=O)[C@@]4(C)CC[C@@H]3[C@@]2(C)C[C@H]1[N+]1(C)CCCCC1	0.98 (inactive)	1.06	1.25	0.763	0.611	-1.4	–
C=C(C)[C@@H]1CC[C@]2(C)CC[C@]3(C)[C@H](CC[C@@H]4[C@@]5(C)CC[C@H](O)C(C)(C)[C@H]5CC[C@]43C)[C@@H]12	1.12 (inactive)	0.74	1.16	1.03	0.631	0.295	–
COC(=O)[C@H](CCCN=C(N)N)NS(=O)(=O)c1ccc(C)cc1	1.53 (inactive)	1.46	1	0.843	0.187	0.701	–
O=C(c1ccc(F)cc1)N1CCC[C@H](c2nc(-c3ccc(F)cc3)no2)C1	1.14 (inactive)	0.372	0.34	1.39	0.757	0.391	–
Nc1cccc2c1C(=O)N(C1CCC(=O)NC1=O)C2=O (stereo unspecified)	-0.524 (inactive)	-0.0375	-0.357	0.502	0.0802	-0.491	–
Cc1noc(-c2ccc(CSCCC(=O)O)cc2)c1NC(=O)OC(C)c1ccccc1Cl (stereo unspecified)	-0.506 (inactive)	-0.869	-0.91	-0.684	0.0534	0.402	–
O=C(Nc1ccc(Oc2ccnc3[nH]ccc23)c(F)c1)c1cccn(-c2ccc(F)cc2)c1=O	-0.152 (inactive)	0.598	0.646	0.0941	0.0675	0.349	–
CCCCC(=O)O[C@]1(C(=O)CO)[C@@H](C)C[C@H]2[C@@H]3CCC4=CC(=O)C=C[C@]4(C)[C@@]3(F)[C@@H](O)C[C@@]21C	-0.479 (inactive)	0.863	0.108	-0.136	0.0594	0.664	–
COc1cc(OC)c(NC(=O)Nc2cc(C)on2)cc1Cl	1.05 (inactive)	1.02	1.3	0.422	0.71	0.616	–
CCN(C(=O)c1c(O)c2c(Cl)cccc2n(C)c1=O)c1ccccc1	-0.417 (inactive)	-0.714	-1.09	0.408	0.904	0.468	–
Nc1ccn(C2CO[C@H](CO)O2)c(=O)n1 (stereo partly specified)	0.13 (inactive)	0.905	0.884	1.41	1.05	1.04	–
NC(=O)c1cccc(-c2cccc(OC(=O)NC3CCCCC3)c2)c1	-0.0721 (inactive)	0.554	-0.318	0.801	0.852	0.744	–
N#Cc1c(NC(=O)c2cccc3ccccc23)sc2c1CCCC2	-0.477 (inactive)	-0.695	-0.753	-1.37	-1.52	-1.31	833 nM (active)
C[C@H](CCC(=O)O)[C@H]1CCC2C3C[C@H](O)[C@@H]4C[C@H](O)CC[C@]4(C)C3CC[C@@]21C (stereo partly specified)	0.00585 (inactive)	0.454	0.29	0.156	0.446	0.00817	–
C=C1CCC2[C@](C)(CO)C(O)CC[C@]2(C)C1CC=C1C(=O)OCC1O (stereo partly specified)	–	–	–	0.432	-0.457	1.09	–
